Records with an inconclusive call do not appear. Calls of active or inactive are those of the source. Calls follow the shape of the dose curve; as a rule, active = well fitted cell-killing curve with a large enough effect; inconclusive = small, poorly fitted or top-dose-only effect, or effect the other way; inactive = flat fitted curve, though single readings scatter. Where a SMILES comes first, the peptide text is derived from it. [ ]: non-standard residue; d: D form. ξ: configuration not given here. ξPhe(βξ-Me) = CC(c1ccccc1)C(N)C(=O)O; GABA = NCCCC(=O)O
Assays:
Assay in all cases: Primary qHTS to identify gynecologic anti-cancer compounds using libraries of approved drugs and bioactive compounds (AID 1345084); also: nearly all actives have a fitted effect of over 55% in size
CAOV3 = conditions: Gynecologic cancer cell panel viability, ATPlite luminescence, 48 h; series mostly up to 57.5 µM
Outline: (§1)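 Luminescence from the ATPlite ATP-monitoring reagent indicates viable cell number; lower signal means cytotoxicity. Cells received compound 16 h after seeding and were exposed for 48 h across five concentrations.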

CASKI = conditions: Gynecologic cancer cell panel viability, ATPlite luminescence, 48 h; series mostly up to 57.5 µM
Outline: as §1

Es-2 = conditions: Gynecologic cancer cell panel viability, ATPlite luminescence, 48 h; series mostly up to 57.5 µM
Outline: as §1

HeLa = conditions: Gynecologic cancer cell panel viability, ATPlite luminescence, 48 h; series mostly up to 57.5 µM
Outline: as §1

Hek293T = conditions: Gynecologic cancer cell panel viability, ATPlite luminescence, 48 h, control line for the selectivity index; series mostly up to 57.5 µM
Outline: as §1

JEG-3 = conditions: Gynecologic cancer cell panel viability, ATPlite luminescence, 48 h; series mostly up to 57.5 µM
Outline: as §1

OV90 = conditions: Gynecologic cancer cell panel viability, ATPlite luminescence, 48 h; series mostly up to 57.5 µM
Outline: as §1

PA-1 = conditions: Gynecologic cancer cell panel viability, ATPlite luminescence, 48 h; series mostly up to 57.5 µM
Outline: as §1

Tov-21-G = conditions: Gynecologic cancer cell panel viability, ATPlite luminescence, 48 h; series mostly up to 57.5 µM
Outline: as §1

Tov112D = conditions: Gynecologic cancer cell panel viability, ATPlite luminescence, 48 h; series mostly up to 57.5 µM
Outline: as §1
% is scaled to controls: 0 for no effect and ±100 for the full control effect.

CC1CCC2(C(=O)OC3OC(CO)C(O)C(O)C3O)CCC3(C(=O)O)C(=CCC4C5(C)CCC(OC6OC(C)C(O)C(O)C6O)C(C)(C)C5CCC43C)C2C1C (stereo not given)
inactive: Potency (CAOV3) | Potency (CASKI) | Potency (Es-2) | Potency (HeLa) | Potency (Hek293T) | Potency (JEG-3) | Potency (OV90) | Potency (PA-1) | Potency (Tov-21-G) | Potency (Tov112D)

COc1ccc2cc(OCC3(C(=O)O)CN(C(=O)c4ccc(F)cc4)C3)ccc2c1
inactive: Potency (CAOV3) | Potency (CASKI) | Potency (Es-2) | Potency (HeLa) | Potency (Hek293T) | Potency (JEG-3) | Potency (OV90) | Potency (PA-1) | Potency (Tov-21-G) | Potency (Tov112D)

COc1cc(/C=C/C(=O)O[C@H]2[C@H](O)[C@@H](CO)O[C@@]2(CO)O[C@H]2O[C@H](COC(=O)c3ccc(O)cc3)[C@@H](O)[C@H](O)[C@H]2O)cc(OC)c1OC
inactive: Potency (CAOV3) | Potency (CASKI) | Potency (Es-2) | Potency (HeLa) | Potency (Hek293T) | Potency (JEG-3) | Potency (OV90) | Potency (PA-1) | Potency (Tov-21-G) | Potency (Tov112D)

FC(F)(F)c1cc(C(F)(F)F)c2ccc3nc(-c4nnco4)cn3c2n1
inactive: Potency (CAOV3) | Potency (CASKI) | Potency (Es-2) | Potency (HeLa) | Potency (Hek293T) | Potency (JEG-3) | Potency (OV90) | Potency (PA-1) | Potency (Tov-21-G) | Potency (Tov112D)

CCOC(=O)[C@H]1O[C@@H]1C(=O)N[C@@H](CC(C)C)C(=O)NCCC(C)C
inactive: Potency (CAOV3) | Potency (CASKI) | Potency (Es-2) | Potency (HeLa) | Potency (Hek293T) | Potency (JEG-3) | Potency (OV90) | Potency (PA-1) | Potency (Tov-21-G) | Potency (Tov112D)

CCC(C)C(=O)O[C@@H]1[C@@H](O)[C@@H](O[C@H]2O[C@H](CO)[C@@H](O)[C@H](O)[C@H]2O)O[C@H](CO)[C@H]1O (stereo not given in full)
inactive: Potency (CAOV3) | Potency (CASKI) | Potency (Es-2) | Potency (HeLa) | Potency (Hek293T) | Potency (JEG-3) | Potency (OV90) | Potency (PA-1) | Potency (Tov-21-G) | Potency (Tov112D)

COC(=O)C1C(CC(C)=O)C=CC(O)C12Oc1cc(C)cc(O)c1C2=O (stereo not given)
inactive: Potency (CAOV3) | Potency (CASKI) | Potency (Es-2) | Potency (HeLa) | Potency (Hek293T) | Potency (JEG-3) | Potency (OV90) | Potency (PA-1) | Potency (Tov-21-G) | Potency (Tov112D)

CC/C=C/CC1=C(CCCCCCCC(=O)O)CCC1=O
inactive: Potency (CAOV3) | Potency (CASKI) | Potency (Es-2) | Potency (HeLa) | Potency (Hek293T) | Potency (JEG-3) | Potency (OV90) | Potency (PA-1) | Potency (Tov-21-G) | Potency (Tov112D)

CC1CCC2(C(=O)OC3OC(COC4OC(CO)C(O)C(O)C4O)C(O)C(O)C3O)CCC3(C)C(=CCC4C5(C)CCC(O)C(C)(C(=O)O)C5CCC43C)C2C1(C)O (stereo not given)
inactive: activity change, negative = cytotoxicity (CAOV3) 16.9% [at 11.6 µM] | activity change, negative = cytotoxicity (CASKI) 8.05% [at 11.6 µM] | activity change, negative = cytotoxicity (Es-2) 5.49% [at 11.6 µM] | activity change, negative = cytotoxicity (HeLa) -4.94% [at 11.6 µM] | activity change, negative = cytotoxicity (Hek293T) 2.24% [at 11.6 µM] | activity change, negative = cytotoxicity (JEG-3) 10.5% [at 11.6 µM] | activity change, negative = cytotoxicity (OV90) 27% [at 11.6 µM] | activity change, negative = cytotoxicity (PA-1) -0.862% [at 11.6 µM] | activity change, negative = cytotoxicity (Tov-21-G) 6.67% [at 11.6 µM] | activity change, negative = cytotoxicity (Tov112D) -8.14% [at 11.6 µM]

CCc1c(CC(N)=O)c2cc(OCCCP(=O)(O)O)ccc2n1Cc1ccccc1
inactive: Potency (CAOV3) | Potency (CASKI) | Potency (Es-2) | Potency (HeLa) | Potency (Hek293T) | Potency (JEG-3) | Potency (OV90) | Potency (PA-1) | Potency (Tov-21-G) | Potency (Tov112D)

COc1ccc(C(OC2OC(CO)C(O)C(O)C2O)C(C)O)cc1 (stereo not given)
inactive: Potency (CAOV3) | Potency (CASKI) | Potency (Es-2) | Potency (HeLa) | Potency (Hek293T) | Potency (JEG-3) | Potency (OV90) | Potency (PA-1) | Potency (Tov-21-G) | Potency (Tov112D)

CC(C)CC1NC(=O)C(C(C)c2ccccc2)NC(=O)C(C(C)C)NC(=O)C(C)NC(=O)CCCNC(=O)C(Cc2c[nH]c3ccccc23)NC(=O)C(C)NC1=O (stereo not drawn) (cyclo([GABA]AV[ξPhe(βξ-Me)]LAW); configuration not given here)
inactive: Potency (CAOV3) | Potency (CASKI) | Potency (Es-2) | Potency (HeLa) | Potency (Hek293T) | Potency (JEG-3) | Potency (OV90) | Potency (PA-1) | Potency (Tov-21-G) | Potency (Tov112D)

COC1=CC(=O)O[C@@H](/C=C/c2ccccc2)[C@@H]1O
inactive: Potency (CAOV3) | Potency (CASKI) | Potency (Es-2) | Potency (HeLa) | Potency (Hek293T) | Potency (JEG-3) | Potency (OV90) | Potency (PA-1) | Potency (Tov-21-G) | Potency (Tov112D)

CC1(C)CCC[C@@]2(C)[C@H]1[C@H](O)C=C1COC(=O)[C@@]12O
inactive: Potency (CAOV3) | Potency (CASKI) | Potency (Es-2) | Potency (HeLa) | Potency (Hek293T) | Potency (JEG-3) | Potency (OV90) | Potency (PA-1) | Potency (Tov-21-G) | Potency (Tov112D)

CC(=O)[C@@H]1CC[C@]2(C(=O)O)CC[C@]3(C)C(CCC4[C@@]5(C)CC[C@H](O)C(C)(C)C5CC[C@]43C)C12 (stereo not given in full)
inactive: Potency (CAOV3) | Potency (CASKI) | Potency (Es-2) | Potency (HeLa) | Potency (Hek293T) | Potency (JEG-3) | Potency (OV90) | Potency (PA-1) | Potency (Tov-21-G) | Potency (Tov112D)
